Outcome and AC50 data for 23 molecules are collected here from PubChem BioAssay (EPA / NIEHS).

Several values for one entry are separate records, joined by “and”; a condition that tells them apart may be missing. Equal values may be shown once. Inconclusive results are not listed. Activity calls are given as the source filed them. Rule for the calls: active = hit-call score of the fitted dose curve at least 0.9, where 1 is the maximum; inconclusive = response in the unintended direction; inactive = score below 0.9.

Chain of guinea pig Opioid, Kappa 1 Receptor (OpiateK), OPRK1 (gene 100135587) (P41144 whole entry, looked up): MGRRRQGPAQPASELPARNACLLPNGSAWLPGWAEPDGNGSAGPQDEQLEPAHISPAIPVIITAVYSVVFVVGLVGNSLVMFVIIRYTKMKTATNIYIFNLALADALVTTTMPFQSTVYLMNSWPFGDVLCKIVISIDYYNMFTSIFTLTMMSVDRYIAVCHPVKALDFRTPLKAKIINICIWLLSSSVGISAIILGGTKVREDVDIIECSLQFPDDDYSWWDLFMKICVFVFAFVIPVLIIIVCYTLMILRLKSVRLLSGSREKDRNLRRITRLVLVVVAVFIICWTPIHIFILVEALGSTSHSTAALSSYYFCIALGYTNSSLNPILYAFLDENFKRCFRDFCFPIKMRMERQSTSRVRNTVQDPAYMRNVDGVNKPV
Chain of human Adenosine A1 Receptor (AdoRA1), ADORA1 (gene 134) (P30542 whole entry, looked up): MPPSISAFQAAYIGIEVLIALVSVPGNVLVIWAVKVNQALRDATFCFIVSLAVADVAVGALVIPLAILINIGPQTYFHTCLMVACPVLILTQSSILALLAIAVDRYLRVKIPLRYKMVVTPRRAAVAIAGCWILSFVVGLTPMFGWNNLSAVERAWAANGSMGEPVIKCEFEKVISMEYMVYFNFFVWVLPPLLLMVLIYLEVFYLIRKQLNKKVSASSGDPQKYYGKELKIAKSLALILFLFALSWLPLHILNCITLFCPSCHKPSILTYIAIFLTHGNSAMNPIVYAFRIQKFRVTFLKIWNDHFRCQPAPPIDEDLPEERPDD
Chain of human Serotonin, 5-Hydroxytryptamine Receptor 5A (5HT5A), HTR5A (gene 3361) (P47898 whole entry, looked up): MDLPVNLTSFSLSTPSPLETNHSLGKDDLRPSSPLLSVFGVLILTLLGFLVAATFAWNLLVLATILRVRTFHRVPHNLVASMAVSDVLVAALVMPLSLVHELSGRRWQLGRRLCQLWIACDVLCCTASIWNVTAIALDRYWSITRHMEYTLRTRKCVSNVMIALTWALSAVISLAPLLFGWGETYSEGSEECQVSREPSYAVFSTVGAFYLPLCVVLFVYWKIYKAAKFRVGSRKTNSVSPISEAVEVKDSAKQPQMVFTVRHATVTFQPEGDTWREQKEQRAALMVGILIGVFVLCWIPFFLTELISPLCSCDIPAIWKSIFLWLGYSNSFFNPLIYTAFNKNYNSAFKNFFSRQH

The target of the first experiment is human Serotonin, 5-Hydroxytryptamine Receptor 5A (5HT5A), HTR5A (gene 3361) (UniProt P47898). As to the kind of experiment: NVS_GPCR_h5HT5A: NovaScreen (NVS) G Protein-Coupled Receptor Assay for human Serotonin, 5-Hydroxytryptamine Receptor 5A (5HT5A) (AID 2283251). The essentials:
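Cell-free radioligand displacement binding on HEK293-derived membrane protein, 1 h incubation, filter-based scintillation counting. Primary screen in duplicate at 25 uM, actives followed in concentration series; loss of signal fitted versus DMSO.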
`CCCN(CCC)c1c([N+](=O)[O-])cc(S(N)(=O)=O)cc1[N+](=O)[O-]`: the outcome was inactive.

On to `COc1ccc(C(c2ccc(OC)cc2)C(Cl)(Cl)Cl)cc1`, for which the outcome was inactive.

`COc1nc(C)nc(NC(=O)NS(=O)(=O)c2ccccc2CCC(F)(F)F)n1`: the outcome was inactive.

For `O=C(Nc1ccccc1)Nc1ccnc(Cl)c1`, the AC50 was 7.13 µM (active).

Regarding `CCOc1cc(Oc2ccc(C(F)(F)F)cc2Cl)ccc1[N+](=O)[O-]`, the result was inactive.

For the molecule `OC(c1ccc(Cl)cc1)(c1cncnc1)c1ccccc1Cl` (configuration not stated), the molecule was called inactive.

For the molecule `CON(C)C(=O)Nc1ccc(Cl)c(Cl)c1`, the half-maximal activity concentration (AC50) was 7.75 µM (active).

With `CC1COC(Cn2cncn2)(c2ccc(Oc3ccc(Cl)cc3)cc2Cl)O1` (configuration not stated), the AC50 is 6.37 µM (active).

Take `CCNc1nc(Cl)nc(NC(C)C)n1`: the call was inactive.

Take `CCON=C(CC)C1=C(O)CC(c2c(C)cc(C)cc2C)CC1=O` (configuration not stated): the molecule was called inactive.

As to `Fc1ccc(Oc2ccnc3cc(Cl)cc(Cl)c23)cc1`, the result was inactive.

As to `C#CCOS(=O)OC1CCCCC1Oc1ccc(C(C)(C)C)cc1` (configuration not stated), the concentration at half-maximal activity (AC50) was 35 µM (active).

As to `Cc1cc(Cl)ccc1OCC(=O)O`, the result was inactive.

For the next experiment, the target named is guinea pig Opioid, Kappa 1 Receptor (OpiateK), OPRK1 (gene 100135587) (UniProt P41144). As to the kind of experiment: NVS_GPCR_gOpiateK: NovaScreen (NVS) G Protein-Coupled Receptor Assay for guinea pig Opioid, Kappa 1 Receptor (OpiateK) (AID 2283252).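 Note: radioligand displacement from kappa opioid receptor in guinea pig cerebellar membranes; active means reduced radioligand binding relative to DMSO.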 The essentials:
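Signal is scintillation counts of filter-trapped radioligand bound to guinea pig cerebellar membrane receptor, measured 2 hours post-dosing. Activity is loss of binding versus DMSO, first at 25 uM in duplicate, then as concentration series for actives.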
On to `CS/C(C)=N/OC(=O)N(C)SN(C)C(=O)O/N=C(\C)SC`, for which the AC50 is 25 µM (active).

As to `OC(c1ccc(Cl)cc1)(c1cncnc1)c1ccccc1Cl` (configuration not stated), the AC50 was 9.41 µM (active).

On to `CCCCNC(=O)OCC#CI`, for which the AC50 is 37.9 µM (active) and 40.9 µM (active).

For the molecule `CCOC(=O)CC(SP(=S)(OC)OC)C(=O)OCC` (configuration not stated), the AC50 is 15.2 µM (active).

`CC1COC(Cn2cncn2)(c2ccc(Oc3ccc(Cl)cc3)cc2Cl)O1` (configuration not stated): the molecule was classed as inactive.

For `CN(C)C(=S)SSC(=S)N(C)C`, the result was inactive.

With `CO/C=C(/C(=O)OC)c1ccccc1Oc1cc(Oc2ccccc2C#N)ncn1`, the AC50 was 12.3 µM (active) [middle of 4 runs].

In the case of `CCCC1COC(Cn2cncn2)(c2ccc(Cl)cc2Cl)O1` (configuration not stated), the AC50 is 16.6 µM (active).

The next experiment deals with human Adenosine A1 Receptor (AdoRA1), ADORA1 (gene 134) (UniProt P30542). Nature of the experiment: NVS_GPCR_hAdoRA1: NovaScreen (NVS) G Protein-Coupled Receptor Assay for human Adenosine A1 Receptor (AdoRA1) (AID 2283254). The procedure, abridged:
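Each chemical is first tested twice at 25 uM, actives later in dilution series, against a radioligand bound to human cortex membranes; after 1 h, filter-retained counts are compared with DMSO controls, lower signal indicating displacement.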
Turning to `CCCN(CCC)c1c([N+](=O)[O-])cc(S(N)(=O)=O)cc1[N+](=O)[O-]`, the half-maximal activity concentration (AC50) is 6.48 µM (active).

As to `COc1ccc(C(c2ccc(OC)cc2)C(Cl)(Cl)Cl)cc1`, the AC50 was 6.77 µM (active).

On to `OC(c1ccc(Cl)cc1)(c1cncnc1)c1ccccc1Cl` (configuration not stated), for which the AC50 was 4.96 µM (active).

On to `CCCCNC(=O)OCC#CI`, for which the half-maximal activity concentration (AC50) was 9.47 µM (active) and 15.2 µM (active).

Take `COc1nc(NC(C)C)nc(NC(C)C)n1`: the AC50 was 8.99 µM (active).

Take `CCOC(=O)CC(SP(=S)(OC)OC)C(=O)OCC` (configuration not stated): the AC50 was 4.74 µM (active).

In the case of `CCNc1nc(Cl)nc(NC(C)C)n1`, the AC50 was 5.9 µM (active).

Take `CO/C=C(/C(=O)OC)c1ccccc1Oc1cc(Oc2ccccc2C#N)ncn1`: the AC50 is 6.85 µM (active) [middle of 4 runs].

For the molecule `CCCCNC(=O)n1c(NC(=O)OC)nc2ccccc21`, the call was inactive.

On to `COC(=O)N(OC)c1ccccc1COc1ccn(-c2ccc(Cl)cc2)n1`, for which the AC50 is 5.54 µM (active).

Regarding `CCCCC(CC)COC(=O)c1ccccc1C(=O)OCC(CC)CCCC` (configuration not stated), the molecule was classed as inactive.

The AC50 is the concentration at which the activity in the assay is half-maximal.
